# Laboratory results as given in PubChem BioAssay (EPA / NIEHS).
# Calls of active or inactive are those of the source. How the source made its calls: active means hit-call score of the fitted dose curve at least 0.9, where 1 is the maximum; inactive means score below 0.9.
# Assays:
# Settings in all cases: mRNA level, 48 h; actives raise or lower the signal
# [1] = read-out: Lipase C (LIPC), LIPC (gene 3990); assay: LTEA_HepaRG_LIPC: Life Technologies and Expression Analysis (LTEA) Assay for Lipase C (LIPC) using HepaRG (AID 2283514)
# In short: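 HepaRG, 48 h exposure, 8-pt half-log series from 100 uM in 0.5% DMSO, duplicates. Readout: LIPC mRNA by Fluidigm qRT-PCR, housekeeping-normalized (ACTB/GAPDH/POLR2A). Gain or loss fitted bidirectionally against DMSO baseline.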
# [2] = read-out: Lipoprotein lipase (LPL), LPL (gene 4023); assay: LTEA_HepaRG_LPL: Life Technologies and Expression Analysis (LTEA) Assay for Lipoprotein lipase (LPL) using HepaRG (AID 2283515)
# In short: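 HepaRG, 48 h exposure, 8-pt half-log dilutions from 100 uM, 0.5% DMSO vehicle, duplicates; qRT-PCR (Fluidigm array) of LPL mRNA vs housekeeping genes; bidirectional curve fit relative to DMSO baseline.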
# [3] = read-out: MicroRNA 122 (MIR122), gene 406906; assay: LTEA_HepaRG_MIR122: Life Technologies and Expression Analysis (LTEA) Assay for MicroRNA 122 (MIR122) using HepaRG (AID 2283516); further: the transcript read is the microRNA miR-122
# In short: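 qRT-PCR read-out (TaqMan, Fluidigm array), normalized to three housekeeping genes; HepaRG cells dosed 48 h at 8 concentrations up to 100 uM in 0.5% DMSO, duplicate; gain or loss fitted against DMSO baseline.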
# [4] = read-out: matrix metalloproteinase-10 (MMP10), MMP10 (gene 4319); assay: LTEA_HepaRG_MMP10: Life Technologies and Expression Analysis (LTEA) Assay for matrix metalloproteinase-10 (MMP10) using HepaRG (AID 2283517)
# In short: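 Transcript levels come from Fluidigm qRT-PCR normalized to three housekeeping genes, with curves fitted bidirectionally against 0.5% DMSO. Human HepaRG cells were dosed for 48 hours at concentrations up to 100 uM.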
# MYC, MYC (gene 4609) = assay: LTEA_HepaRG_MYC: Life Technologies and Expression Analysis (LTEA) Assay for MYC using HepaRG (AID 2283518)
# In short: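 Differentiated HepaRG cells exposed 48 h in serum-free induction medium to 8 concentrations (top 100 uM, half-log steps; 0.5% DMSO), duplicate. MYC mRNA measured by Fluidigm qRT-PCR, normalized to ACTB, GAPDH, POLR2A; bidirectional fit versus DMSO.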
# [5] = read-out: matrix metalloproteinase-3 (MMP3), MMP3 (gene 4314); assay: LTEA_HepaRG_MMP3: Life Technologies and Expression Analysis (LTEA) Assay for matrix metalloproteinase-3 (MMP3) using HepaRG (AID 2283519)
# In short: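 qRT-PCR read-out of MMP3 mRNA (normalised to three housekeeping genes) in HepaRG liver cells after 48 h chemical exposure; 8-point half-log series, top 100 uM, 0.5% DMSO vehicle. Bidirectional curve fitting against DMSO baseline.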
# [6] = read-out: Paternally Expressed 10 (PEG10), PEG10 (gene 23089); assay: LTEA_HepaRG_PEG10: Life Technologies and Expression Analysis (LTEA) Assay for Paternally Expressed 10 (PEG10) using HepaRG (AID 2283520);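 further: PEG10 transcript by qRT-PCR normalised to ACTB GAPDH and POLR2A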
# In short: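 qRT-PCR read-out: PEG10 mRNA normalised to three housekeeping genes, fitted bidirectionally against 0.5% DMSO vehicle. HepaRG cells received test chemicals for 48 h in serum-free induction medium, 8 points, top 100 uM, half-log steps.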
# [7] = read-out: Nuclear factor NF-kappa-B p105 subunit (Homo sapiens) (UniProt P19838); assay: LTEA_HepaRG_NFKB1: Life Technologies and Expression Analysis (LTEA) Assay for Nuclear Factor Kappa B Subunit 1 (NFKB1) using HepaRG (AID 2283521);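 further: TaqMan qRT-PCR transcript normalised to ACTB GAPDH and POLR2A housekeeping genes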
# In short: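 Differentiated human HepaRG cells were exposed for 48 h in serum-free induction medium to eight concentrations (top 100 uM, half-log steps, 0.5% DMSO), in duplicate. NFKB1 mRNA was measured by TaqMan qRT-PCR, normalized to ACTB/GAPDH/POLR2A, and fitted bidirectionally against DMSO.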
# [8] = read-out: Protein phosphatase 2A (PPP2R4), PTPA (gene 5524); assay: LTEA_HepaRG_PPP2R4: Life Technologies and Expression Analysis (LTEA) Assay for Protein phosphatase 2A (PPP2R4) using HepaRG (AID 2283522)
# In short: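 HepaRG, 48 h exposure, 8-pt half-log series from 100 uM, 0.5% DMSO vehicle, duplicates. Readout: PPP2R4 mRNA, Fluidigm qRT-PCR, housekeeping-normalized. Bidirectional curve fit vs DMSO baseline.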
# [9] = read-out: Phosphatase and tensin (PTEN), PTEN (gene 5728); assay: LTEA_HepaRG_PTEN: Life Technologies and Expression Analysis (LTEA) Assay for Phosphatase and tensin (PTEN) using HepaRG (AID 2283523)
# In short: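 HepaRG, 48 h exposure, 8-pt half-log series from 100 uM top, 0.5% DMSO vehicle, duplicates. Readout: Fluidigm qRT-PCR of PTEN transcript; housekeeping normalization (ACTB, GAPDH, POLR2A). Gain or loss fitted relative to DMSO baseline.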
# [10] = read-out: solute carrier (SLC22A1), SLC22A1 (gene 6580); assay: LTEA_HepaRG_SLC22A1: Life Technologies and Expression Analysis (LTEA) Assay for solute carrier (SLC22A1) using HepaRG (AID 2283524)
# In short: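 qRT-PCR readout (TaqMan, Fluidigm arrays) of SLC22A1 transcript, normalized to three housekeeping genes; bidirectional curve fit relative to 0.5% DMSO vehicle. Differentiated human HepaRG cells, 48 h chemical exposure, top concentration 100 uM, half-log steps, eight points.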
# [11] = read-out: Pyruvate Dehydrogenase Kinase 4 (PDK4), PDK4 (gene 5166); assay: LTEA_HepaRG_PDK4: Life Technologies and Expression Analysis (LTEA) Assay for Pyruvate Dehydrogenase Kinase 4 (PDK4) using HepaRG (AID 2283525)
# In short: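 HepaRG (human liver line), 48 h chemical exposure, 8-pt half-log CRC top 100 uM, 0.5% DMSO vehicle, duplicates. Readout: TaqMan qRT-PCR of PDK4 mRNA, housekeeping-normalized; gain/loss fit relative to DMSO baseline.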
# [12] = read-out: NAD(P)H dehydrogenase [quinone] 1 (NQO1), NQO1 (gene 1728); assay: LTEA_HepaRG_NQO1: Life Technologies and Expression Analysis (LTEA) Assay for NAD(P)H dehydrogenase [quinone] 1 (NQO1) using HepaRG (AID 2283526)
# In short: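 qRT-PCR read-out (Fluidigm TaqMan), normalized to three housekeeping genes, after 48 h chemical exposure of HepaRG cells. Concentrations: eight points, top 100 uM, half-log steps, 0.5% DMSO vehicle. Gain or loss of signal fitted relative to DMSO.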
# [13] = read-out: succinate dehydrogenase complex iron sulfur subunit B (SDHB), SDHB (gene 6390); assay: LTEA_HepaRG_SDHB: Life Technologies and Expression Analysis (LTEA) Assay for succinate dehydrogenase complex iron sulfur subunit B (SDHB) using HepaRG (AID 2283528)
# In short: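 HepaRG, 48 h exposure, 8-pt half-log series from 100 uM in 0.5% DMSO, duplicates. Readout: SDHB mRNA by Fluidigm qRT-PCR vs housekeeping genes; bidirectional fit relative to DMSO.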
# [14] = read-out: Signal transducer and activator of transcription 3 (Homo sapiens) (UniProt P40763); assay: LTEA_HepaRG_STAT3: Life Technologies and Expression Analysis (LTEA) Assay for Signal transducer and activator of transcription (STAT3) using HepaRG (AID 2283529)
# In short: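 HepaRG, 48 h exposure, 8-pt half-log series (top 100 uM), 0.5% DMSO vehicle, duplicates. Readout: STAT3 transcript by Fluidigm qRT-PCR, housekeeping-normalized; bidirectional fit vs DMSO baseline.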
# [15] = read-out: solute carrier (SLCO1B1), SLCO1B1 (gene 10599); assay: LTEA_HepaRG_SLCO1B1: Life Technologies and Expression Analysis (LTEA) Assay for solute carrier (SLCO1B1) using HepaRG (AID 2283530)
# In short: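 Differentiated human HepaRG cells were exposed for 48 h in serum-free induction medium to eight half-log concentrations, top 100 uM, in 0.5% DMSO. SLCO1B1 mRNA was measured by qRT-PCR, normalized to ACTB, GAPDH and POLR2A, and fitted bidirectionally against DMSO.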
# [16] = read-out: sulfotransferase 2A1 (SULT2A1), SULT2A1 (gene 6822); assay: LTEA_HepaRG_SULT2A1: Life Technologies and Expression Analysis (LTEA) Assay for sulfotransferase 2A1 (SULT2A1) using HepaRG (AID 2283531)
# In short: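 HepaRG human liver cells, 48 h exposure in serum-free induction medium to 8 half-log concentrations topping at 100 µM (0.5% DMSO), duplicate wells. SULT2A1 mRNA measured by TaqMan qRT-PCR, normalized to ACTB/GAPDH/POLR2A; bidirectional fit against DMSO.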
# [17] = read-out: Transforming Growth Factor (TGFA), TGFA (gene 7039); assay: LTEA_HepaRG_TGFA: Life Technologies and Expression Analysis (LTEA) Assay for Transforming Growth Factor (TGFA) using HepaRG (AID 2283532)
# In short: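 qRT-PCR read-out of TGFA transcript, normalized to three housekeeping genes, fitted bidirectionally against 0.5% DMSO baseline. Human HepaRG cultures received chemicals for 48 h at eight half-log concentrations, top 100 uM.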
# [18] = read-out: Transforming Growth Factor (TGFB1), TGFB1 (gene 7040); assay: LTEA_HepaRG_TGFB1: Life Technologies and Expression Analysis (LTEA) Assay for Transforming Growth Factor (TGFB1) Transporter using HepaRG (AID 2283533)
# In short: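 Differentiated HepaRG cells exposed 48 hr in serum-free induction medium to eight half-log concentrations up to 100 uM (0.5% DMSO), duplicate; TGFB1 mRNA by TaqMan qRT-PCR normalised to ACTB, GAPDH, POLR2A; bidirectional fit against DMSO.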
# [19] = read-out: Nuclear factor erythroid 2-related factor 2 (Homo sapiens) (UniProt Q16236); assay: LTEA_HepaRG_NFE2L2: Life Technologies and Expression Analysis (LTEA) Assay for Nuclear factor erythroid 2-related factor 2 (NFE2L2) Transcription Factor using HepaRG (AID 2283527);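 further: TaqMan qRT-PCR transcript level normalised to ACTB GAPDH and POLR2A housekeeping genes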
# In short: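 HepaRG, 48 h dosing, 8-pt half-log series from 100 uM in 0.5% DMSO, duplicates. Read-out: NFE2L2 mRNA by qRT-PCR (ACTB/GAPDH/POLR2A normalization). Bidirectional curve fit vs DMSO baseline.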
# Sequence of Signal transducer and activator of transcription 3 (Homo sapiens) (P40763 whole entry, looked up): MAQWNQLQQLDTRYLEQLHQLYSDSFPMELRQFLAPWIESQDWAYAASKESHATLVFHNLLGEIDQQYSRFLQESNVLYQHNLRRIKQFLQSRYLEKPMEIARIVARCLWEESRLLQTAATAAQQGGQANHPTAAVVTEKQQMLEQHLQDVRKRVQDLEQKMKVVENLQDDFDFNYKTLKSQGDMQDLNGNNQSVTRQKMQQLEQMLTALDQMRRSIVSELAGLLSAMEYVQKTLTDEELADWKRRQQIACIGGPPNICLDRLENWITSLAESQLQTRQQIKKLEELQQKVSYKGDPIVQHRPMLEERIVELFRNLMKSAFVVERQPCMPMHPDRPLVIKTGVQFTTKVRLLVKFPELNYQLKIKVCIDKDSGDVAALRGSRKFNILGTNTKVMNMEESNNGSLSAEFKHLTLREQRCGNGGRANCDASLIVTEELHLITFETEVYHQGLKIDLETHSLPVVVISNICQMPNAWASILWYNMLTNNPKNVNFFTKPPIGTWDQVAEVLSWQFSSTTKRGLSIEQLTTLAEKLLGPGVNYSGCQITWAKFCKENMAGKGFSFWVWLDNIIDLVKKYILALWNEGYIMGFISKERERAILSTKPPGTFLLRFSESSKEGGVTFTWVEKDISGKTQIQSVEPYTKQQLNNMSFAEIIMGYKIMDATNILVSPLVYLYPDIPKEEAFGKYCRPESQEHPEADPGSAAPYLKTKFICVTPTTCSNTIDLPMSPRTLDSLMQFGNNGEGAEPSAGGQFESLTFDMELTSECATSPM
# Sequence of Nuclear factor NF-kappa-B p105 subunit (Homo sapiens) (P19838 whole entry, looked up): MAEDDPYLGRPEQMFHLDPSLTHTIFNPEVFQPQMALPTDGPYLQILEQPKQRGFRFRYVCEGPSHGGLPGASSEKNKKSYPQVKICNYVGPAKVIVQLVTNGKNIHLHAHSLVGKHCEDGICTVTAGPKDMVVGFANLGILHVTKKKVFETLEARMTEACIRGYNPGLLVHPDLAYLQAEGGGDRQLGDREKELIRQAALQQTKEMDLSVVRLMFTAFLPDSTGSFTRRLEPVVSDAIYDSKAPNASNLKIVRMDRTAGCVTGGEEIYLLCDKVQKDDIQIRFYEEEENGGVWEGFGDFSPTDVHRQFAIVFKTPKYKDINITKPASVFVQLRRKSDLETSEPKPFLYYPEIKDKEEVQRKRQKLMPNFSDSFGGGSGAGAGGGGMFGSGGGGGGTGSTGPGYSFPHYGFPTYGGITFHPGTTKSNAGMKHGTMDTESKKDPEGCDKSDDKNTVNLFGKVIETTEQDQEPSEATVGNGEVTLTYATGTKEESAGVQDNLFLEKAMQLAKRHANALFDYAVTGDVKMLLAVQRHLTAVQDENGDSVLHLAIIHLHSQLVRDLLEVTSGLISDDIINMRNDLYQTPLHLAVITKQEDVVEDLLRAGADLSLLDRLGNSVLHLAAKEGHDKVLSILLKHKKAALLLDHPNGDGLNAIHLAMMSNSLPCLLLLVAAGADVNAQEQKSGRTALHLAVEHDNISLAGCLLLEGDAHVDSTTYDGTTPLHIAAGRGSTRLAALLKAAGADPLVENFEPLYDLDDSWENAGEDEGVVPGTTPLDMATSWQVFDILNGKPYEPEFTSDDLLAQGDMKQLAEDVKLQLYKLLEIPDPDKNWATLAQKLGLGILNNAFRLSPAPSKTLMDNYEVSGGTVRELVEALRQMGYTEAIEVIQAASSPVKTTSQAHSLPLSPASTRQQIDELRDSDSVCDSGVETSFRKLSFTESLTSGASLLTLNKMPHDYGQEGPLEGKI
# Sequence of Nuclear factor erythroid 2-related factor 2 (Homo sapiens) (Q16236 whole entry, looked up): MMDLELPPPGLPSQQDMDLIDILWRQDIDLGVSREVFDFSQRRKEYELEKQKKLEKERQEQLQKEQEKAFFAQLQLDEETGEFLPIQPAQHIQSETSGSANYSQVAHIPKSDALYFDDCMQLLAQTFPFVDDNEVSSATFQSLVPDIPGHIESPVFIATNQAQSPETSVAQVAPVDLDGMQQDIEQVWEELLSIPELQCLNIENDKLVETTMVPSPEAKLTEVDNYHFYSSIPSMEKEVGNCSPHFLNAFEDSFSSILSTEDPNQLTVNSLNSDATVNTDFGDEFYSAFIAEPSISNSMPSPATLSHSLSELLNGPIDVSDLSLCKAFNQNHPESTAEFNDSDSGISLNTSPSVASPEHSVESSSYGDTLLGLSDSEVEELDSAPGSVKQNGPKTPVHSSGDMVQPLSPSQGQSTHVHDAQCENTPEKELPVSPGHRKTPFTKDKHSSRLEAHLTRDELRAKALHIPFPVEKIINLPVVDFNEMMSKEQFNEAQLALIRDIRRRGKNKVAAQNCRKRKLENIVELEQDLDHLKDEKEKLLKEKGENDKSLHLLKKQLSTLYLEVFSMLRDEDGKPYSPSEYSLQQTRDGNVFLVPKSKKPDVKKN
smiles,measurement,setting,value
C#C[C@]1(O)CC[C@H]2[C@@H]3CCC4=CC(=O)CC[C@@H]4[C@H]3CC[C@@]21CC,outcome,[1],inactive
same,outcome,[2],inactive
same,outcome,[3],inactive
same,outcome,[4],inactive
same,outcome,"MYC, MYC (gene 4609)",inactive
same,outcome,[5],inactive
same,AC50,[6],2380 nM (active)
same,outcome,[7],inactive
same,outcome,[8],inactive
same,outcome,[9],inactive
same,outcome,[10],inactive
same,AC50,[11],442 nM (active)
same,outcome,[12],inactive
same,outcome,[13],inactive
same,outcome,[14],inactive
same,AC50,[15],32.5 nM (active)
same,outcome,[16],inactive
same,outcome,[17],inactive
same,outcome,[18],inactive
OB(O)O,outcome,[1],inactive
same,outcome,[2],inactive
same,outcome,[3],inactive
same,outcome,[4],inactive
same,outcome,"MYC, MYC (gene 4609)",inactive
same,outcome,[5],inactive
same,outcome,[9],inactive
same,outcome,[10],inactive
same,outcome,[11],inactive
same,outcome,[12],inactive
same,outcome,[13],inactive
same,outcome,[14],inactive
same,outcome,[15],inactive
same,outcome,[16],inactive
same,outcome,[17],inactive
same,outcome,[18],inactive
COC(=O)c1ccc(I)cc1S(=O)(=O)NC(=O)Nc1nc(C)nc(OC)n1,outcome,[1],inactive
same,outcome,[2],inactive
same,outcome,[3],inactive
same,outcome,[4],inactive
same,outcome,"MYC, MYC (gene 4609)",inactive
same,outcome,[5],inactive
same,outcome,[9],inactive
same,outcome,[10],inactive
same,outcome,[11],inactive
same,outcome,[12],inactive
same,outcome,[13],inactive
same,outcome,[15],inactive
same,outcome,[16],inactive
same,outcome,[17],inactive
same,outcome,[18],inactive
CC(C)(C)[C@@H](O)[C@@H](Cc1ccc(Cl)cc1)n1cncn1,outcome,[1],inactive
same,AC50,[2],16500 nM (active)
same,outcome,[3],inactive
same,outcome,[4],inactive
same,outcome,"MYC, MYC (gene 4609)",inactive
same,outcome,[7],inactive
same,outcome,[9],inactive
same,outcome,[10],inactive
same,outcome,[11],inactive
same,outcome,[12],inactive
same,outcome,[19],inactive
same,outcome,[13],inactive
same,outcome,[14],inactive
same,outcome,[16],inactive
same,outcome,[17],inactive
same,outcome,[18],inactive
CCOC(=O)c1ccc(O)cc1,outcome,[1],inactive
same,outcome,[2],inactive
same,outcome,[3],inactive
same,outcome,[4],inactive
same,outcome,"MYC, MYC (gene 4609)",inactive
same,outcome,[5],inactive
same,outcome,[9],inactive
same,outcome,[10],inactive
same,outcome,[11],inactive
same,outcome,[12],inactive
same,outcome,[13],inactive
same,outcome,[14],inactive
same,outcome,[15],inactive
same,outcome,[16],inactive
same,outcome,[17],inactive
same,outcome,[18],inactive
COc1c(Cl)ccc(Cl)c1C(=O)O,outcome,[1],inactive
same,outcome,[2],inactive
same,outcome,[3],inactive
same,outcome,[4],inactive
same,outcome,"MYC, MYC (gene 4609)",inactive
same,outcome,[5],inactive
same,outcome,[8],inactive
same,outcome,[9],inactive
same,outcome,[10],inactive
same,outcome,[11],inactive
same,outcome,[12],inactive
same,outcome,[13],inactive
same,outcome,[14],inactive
same,outcome,[15],inactive
same,outcome,[16],inactive
same,outcome,[17],inactive
same,outcome,[18],inactive
CCCN(CCC)C(=O)SCC,outcome,[1],inactive
same,outcome,[2],inactive
same,outcome,[3],inactive
same,outcome,[4],inactive
same,outcome,"MYC, MYC (gene 4609)",inactive
same,outcome,[5],inactive
same,outcome,[9],inactive
same,outcome,[10],inactive
same,outcome,[11],inactive
same,outcome,[12],inactive
same,outcome,[19],inactive
same,outcome,[13],inactive
same,outcome,[14],inactive
same,outcome,[15],inactive
same,outcome,[16],inactive
same,outcome,[17],inactive
same,outcome,[18],inactive
